The test concerns HL-60(TB) leukemia. The test is described as follows: NCI-60 one-dose screen, 48 h (100 = growth as untreated, 0 = no growth, -100 = all killed). The settings on record: 10 µM unless noted.

This is part of a sample that, as a whole, favours compounds with a hit. Of some 83,000 tested, about 20% had one in any assay.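 Values shown are percent growth following 48 h exposure of cells in 96-well plates to a single concentration of compound; below 10 was considered active.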 A number with no mark means an inactive call. Calls of active or inactive are those of the source.

On to `O=C1c2c(c3c4cccnc4[nH]c3c3ccc4ccccc4c23)C(=O)N1CCN1CCNCC1`, for which the growth was 64.2%.

`O=C(N/N=C/c1ccco1)c1[nH]c2ccc(Br)cc2c1-c1ccccc1`: the growth is -28.4% (active).

Turning to `Oc1ccc(-c2nc3ccc(/C(=N\N=C\c4ccc(Cl)cc4)c4ccccc4)cc3[nH]2)cc1`, the growth was 27.5%.

As to `CN1CCN(c2ccc(C(=O)/C=C/c3ccc(Cl)c(C(F)(F)F)c3)cc2)CC1`, the growth is -22.6% (active).

On to `COc1ccc([C@H]2c3[nH]c4ccccc4c3C[C@H]3C(=O)N(C4CCN(Cc5c(Cl)cccc5Cl)CC4)CC(=O)N23)c(OC)c1`, for which the growth was 97%.

On to `CCOC(=O)c1nn(-c2ccc(C)cc2)c(=O)c2c(N)c(C#N)c(-c3ccc(OC)cc3)cc12`, for which the growth is 125%.

`CCC(CC)N1C(=O)/C(=c2\sc3n(c2=O)NC2C(N=3)N(CC)C(=O)N2CC)c2ccccc21` (centres undefined): the growth was 26.5%.

As for `CCCn1cnc2c(c1=N)C(c1ccc(Cl)cc1)c1sc3c(C)cccc3c1O2` (centres undefined), the growth is -20% (active).

Take `CC1=C(C)C(=O)C(Nc2ccc(C)c(C)c2)=C(Br)C1=O`: the growth is -37.7% (active).

Take `NC(=O)c1ncn2c(=O)n(CCF)nnc12`: the growth is 29.6%.

In the case of `COc1ccc(/C(N)=N/C(N)=N/c2nc3ccccc3s2)cc1`, the growth was 108%.

`Cc1csc(/N=C(N)/N=C(\N)c2cccs2)n1`: the growth was 111%.

As for `O=C(c1ccc(O)c(C(=O)N2Cc3ccc(OCCC[P+](c4ccccc4)(c4ccccc4)c4ccccc4)cc3C2)c1)N1Cc2cccc(F)c2C1`, the growth was 57.8%.

`Oc1[nH]c2ccc(Cl)cc2c1N=Nc1nc(N=Nc2c(O)[nH]c3ccc(Cl)cc23)nc(N2CCOCC2)n1`: the growth was 72.2%.

For `CCOc1ccc2nc(NC(=O)c3ccc(C(F)(F)F)cc3)sc2c1`, the growth is 93.9%.

As to `C#Cc1nc(C2=C(C)C(O)CC2)cs1` (centres undefined), the growth is 94.2%.

Regarding `COc1cc(CNC(=O)Cc2ccccc2[N+](=O)[O-])ccc1OCC(=O)NO`, the growth was 118%.

With `O=C(CCCCCCN1CC(=O)N2[C@@H](c3ccc(Cl)s3)c3[nH]c4ccccc4c3C[C@H]2C1=O)NO`, the growth was 1.42% (active).

Turning to `CC(=O)O[C@@H]1C(=O)N(c2cnccn2)[C@H]1c1ccccc1[N+](=O)[O-]`, the growth was -30.4% (active).

Turning to `COc1cc(OC)c(S(N)(=O)=O)cc1C(=O)/C=C/c1ccccc1`, the growth was 5.25% (active).

For the compound `O=C1Nc2cc(OC(F)(F)F)ccc2Oc2ccc(-c3ccnc(N4CC[C@H](O)C4)c3)cc21`, the growth is -23.6% (active).

As for `CCOC(=O)c1cnc2c(-c3ccc(Cl)c(Cl)c3)cnn2c1`, the growth is 59.5%.

Turning to `Nc1nc(-c2cccc([N+](=O)[O-])c2)c(N=Nc2ccccc2Cl)s1`, the growth was 93.7%.

For `Cc1cccc2sc(/N=C(\N)C(Cl)(Cl)Cl)nc12`, the growth is 103%.

Take `COc1ccc(Cn2cc3c(c2-c2cc(OC)c(OC)c(OC)c2)CCc2c(CN4CCCC4)noc2-3)cc1`: the growth was 3.57% (active).

As to `CNC(=O)c1cc(-c2ccc(NS(=O)(=O)c3ccc(C)cc3)cc2)nc2cccnc12`, the growth was 113%.

With `CCN(CC)c1ccc2c(c1)Oc1nc(N)c(C#N)c(N)c1C2Sc1ccc(C)cc1` (centres undefined), the growth is -24.4% (active).

Take `Cc1ccc(-c2cc3nc(C(Cl)Cl)nc(-c4ccc(S(=O)(=O)N(C)C)cc4)n3n2)cc1`: the growth was 74.9%.

On to `COc1cc(/C=N/NC(=O)c2cn(C3CC3)c3c(OC)c(N4CC5CCCNC5C4)c(F)cc3c2=O)ccc1O` (centres undefined), for which the growth is -40.3% (active).

For the compound `N#Cc1c(-c2ccc(Cl)cc2)nc2c(-c3ccccc3)c(Nc3ccccc3)nn2c1N`, the growth is 91.3%.

As for `COc1ccc2c(c1)c(-c1nc(N)nnc1-c1c[nH]c3ccccc13)cn2C`, the growth is 3.5% (active).

Turning to `C#CCOc1ccc(-c2csc(NC(=O)C=C)n2)cc1NS(=O)(=O)c1cccc2c(N(C)C)cccc12`, the growth is -4.97% (active).

As to `CCc1cccc2c3c(sc12)C(c1ccc(Cl)cc1)C(C#N)=C(/N=C/c1ccc(Cl)cc1)O3` (centres undefined), the growth was -6.78% (active).

In the case of `CN1CCN(Cc2ccc(NC(=O)c3cncc(C#Cc4cnc5[nH]ncc5c4)c3)cc2C(F)(F)F)CC1`, the growth was 8.94% (active).

Regarding `CCC1=Cc2cc(OC)ccc2OC12C=Cc1cc(OC)ccc1O2` (centres undefined), the growth was -1.93% (active).

For the compound `Cc1cc(C(NC(=O)CCCCCNc2cccc3c2C(=O)N(C2CCC(=O)NC2=O)C3=O)c2cccnc2)c(O)c2ncccc12` (centres undefined), the growth is -31% (active).

Turning to `COc1cc2oc(-c3cccc(NC(=O)c4cc(NC(=O)[C@H](C)NC(=O)OC(C)(C)C)ccc4C)c3)cc(=O)c2c(OC)c1OC`, the growth was 62.6%.

As for `Cc1cc(=O)n2nc(-c3cn(C)c4ccc(Cl)cc34)sc2n1`, the growth was 92.5%.

Turning to `C#CCOC(=O)[C@@H]1CCCN1CC#C`, the growth was 85.3%.

With `COc1cc(/C=C/C(=O)c2ccc(C(F)(F)F)cc2)ccc1Oc1nc(NCCO)nc(N2CCOCC2)n1`, the growth is 53.4%.

On to `O=C(CNc1nc(-c2cccc([N+](=O)[O-])c2)cs1)Nc1cccc([N+](=O)[O-])c1`, for which the growth is -9.99% (active).

`Cn1cc(-c2nnc(N)nc2-c2c[nH]c3ccc(F)cc23)c2cc(F)ccc21`: the growth was 61.7%.

Turning to `Nc1nc(N)c2c(n1)NC(c1ccc(Cl)cc1)CC(c1ccc(Nc3nc(NCCO)nc(N4CCOCC4)n3)cc1)=N2` (centres undefined), the growth was 27%.

Turning to `NC(N)=Nc1ccc(Oc2cccc(NC(N)=Nc3ccc(Cl)c(C(F)(F)F)c3)c2)cn1`, the growth was 0.375% (active).

The record behind these values is PubChem BioAssay (NCI).
